Where a name gives a salt, the structure may show the parent alone. ± gives the standard deviation of the averaged measurements. Whole data set: some 1,900 compounds, median “normalised cell viability (NPI; 0 = phenylarsine oxide control, 1 = DMSO control)” near 1, cut for the lowest 2% near 0.039. Many of the other results were omitted from the sample, so the lowest values are more common in it than they were.
System: NCI-H1944
Experiment: normalised cell viability (NPI; 0 = phenylarsine oxide control, 1 = DMSO control) (fraction of DMSO control); NCI-H1944 is a non-small cell lung cancer line; higher = more viable cells (less compound toxicity)
Details: 6 days
[1] = glucocorticoid arm: hydrocortisone 2.75 uM co-treatment, compound 1 µM
[2] = glucocorticoid arm: hydrocortisone 2.75 uM co-treatment, compound 5 µM
[3] = glucocorticoid arm: hydrocortisone 2.75 uM pre-treated 2 days and continued, compound 1 µM
[4] = glucocorticoid arm: hydrocortisone 2.75 uM pre-treated 2 days and continued, compound 5 µM
[5] = glucocorticoid arm: vehicle, compound 1 µM
[6] = glucocorticoid arm: vehicle, compound 5 µM
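Note: CTB read-out in 384-well plates, triplicate wells, NPI normalised per plate against 1 µM phenylarsine oxide (0) and 0.1% DMSO (1) controls.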

Structure (SMILES)	normalised cell viability [1]	normalised cell viability [2]	normalised cell viability [3]	normalised cell viability [4]	normalised cell viability [5]	normalised cell viability [6]
CCS(=O)(=O)Nc1cccc(C(=C2CCCCC2)c2cnc[nH]2)c1	1.006 ± 0.0063	1.04 ± 0.015	1.01 ± 0.011	1.04 ± 0.028	0.985 ± 0.013	0.9933 ± 0.0061
CN1CC[C@@]2(C)c3cc(O)ccc3N(C)C12 (single isomer, unassigned; (-)) [(-)-Eseroline fumarate]	0.9967 ± 0.0058	0.972 ± 0.013	1.03 ± 0.045	0.971 ± 0.011	0.9967 ± 0.0042	0.996 ± 0.012
CCn1cnc2c(Nc3cccc(Cl)c3)nc(N[C@@H]3CCCC[C@@H]3N)nc21	0.783 ± 0.025	0.0569 ± 0.018	1.01 ± 0.011	0.182 ± 0.0028	0.321 ± 0.043	0.0192 ± 0.0037
C[C@H](N)CN1CCc2ccc(Br)cc21 [VER-3323 hemifumarate salt]	1.001 ± 0.0085	1.01 ± 0.024	1 ± 0.011	1.05 ± 0.021	0.9897 ± 0.0015	1 ± 0.015
C[C@H]1O[C@@H](C[N+](C)(C)C)CS1	1.013 ± 0.0058	1.007 ± 0.0058	1	1 ± 0.024	0.9857 ± 0.0046	0.9857 ± 0.0038
CC12CCC3C(CCC4=C(O)C(=O)CCC43C)C1CCC2=O (centres undefined) [4-Androsten-4-ol-3,17-dione]	0.9977 ± 0.0021	0.9747 ± 0.0093	0.999 ± 0.001	1 ± 0.011	0.995 ± 0.015	1.003 ± 0.0061
Cc1c(N)nc([C@H](CC(N)=O)NC[C@H](N)C(N)=O)nc1C(=O)N[C@H](C(=O)N[C@H](C)[C@@H](O)[C@H](C)C(=O)N[C@H](C(=O)NCCc1nc(-c2nc(C(=O)NCCC[S+](C)C)cs2)cs1)[C@@H](C)O)[C@@H](OC1OC(CO)C(O)C(O)C1OC1OC(CO)C(O)C(OC(N)=O)C1O)c1cnc[nH]1 (some centres undefined) [Bleomycin sulfate]	0.669 ± 0.048	0.196 ± 0.017	0.9903 ± 0.0051	0.637 ± 0.034	0.142 ± 0.024	0.0339 ± 0.0093
CCC1(c2ccc(N)cc2)CCC(=O)NC1=O (racemic) [(±)-p-Aminoglutethimide]	0.997 ± 0.0052	1.01	0.866 ± 0.23	1 ± 0.027	1.006 ± 0.0063	1
CN[C@@H]1C[C@@H](c2ccc(Cl)c(Cl)c2)c2ccccc21 [Indatraline hydrochloride]	1 ± 0.0095	0.931 ± 0.02	1.02 ± 0.021	1.04 ± 0.084	1.01	1.03 ± 0.05
C[Se]C[C@H](N)C(=O)O [Se-(methyl)selenocysteine hydrochloride]	1.006 ± 0.0069	1.02 ± 0.015	1	0.859 ± 0.28	1.006 ± 0.0069	1.01 ± 0.016
C=C(C)[C@H]1Cc2c(ccc3c2O[C@@H]2COc4cc(OC)c(OC)cc4[C@@H]2C3=O)O1 [Rotenone]	0.627 ± 0.064	0.39 ± 0.013	0.969 ± 0.016	0.685 ± 0.094	0.22 ± 0.011	0.115 ± 0.019
C=CCc1ccccc1OCC(O)CNC1(C)CCC(C(C)(C)NC(=O)CBr)CC1 (centres undefined) [Bromoacetyl alprenolol menthane]	0.9893 ± 0.0093	-0.000605 ± 0.0006	0.994 ± 0.016	0.0027 ± 0.0058	0.978 ± 0.004	-0.000518 ± 0.00015
C1CN1c1nc(N2CC2)nc(N2CC2)n1 [Triethylenemelamine]	1.023 ± 0.0058	0.775 ± 0.022	1.017 ± 0.0058	0.989 ± 0.015	0.993 ± 0.0082	0.273 ± 0.028
C=CCN(C1=NCCN1)c1c(Cl)cccc1Cl [Alinidine]	0.999 ± 0.012	0.992 ± 0.016	1.02 ± 0.049	1 ± 0.021	0.9973 ± 0.0031	0.9913 ± 0.0035
O=C1C=CC(=O)C=C1 [p-Benzoquinone]	1.007 ± 0.0058	1.01 ± 0.012	1.006 ± 0.0075	0.999 ± 0.03	1.01 ± 0.012	0.999 ± 0.011
Cc1nc(-c2ccc(-c3ccc(C(=O)N4CCc5cc6c(cc54)C4(CCN(C)CC4)CO6)cc3)c(C)c2)no1	0.994 ± 0.0066	0.356 ± 0.53	1.02 ± 0.02	1.1 ± 0.021	0.994 ± 0.014	0.00588 ± 0.0059
CC1C2Cc3ccc(O)cc3C1(C)CCN2CC1CC1 (single isomer, unassigned; (+)) [(+)-Cyclazocine]	1.001 ± 0.0085	1.003 ± 0.0058	1 ± 0.01	0.978 ± 0.013	1.01	0.9993 ± 0.0095
CCCN(CCC)C1CCc2cccc(O)c2C1 (racemic) [(±)-8-Hydroxy-DPAT hydrobromide]	1.02 ± 0.017	1.01 ± 0.01	1.01 ± 0.01	1.004 ± 0.0098	0.9967 ± 0.0058	0.9947 ± 0.0067
C=CCN1CC[C@]23c4c5ccc(O)c4O[C@H]2/C(=N/N=C2\CC[C@@]4(O)[C@H]6Cc7ccc(O)c8c7[C@@]4(CCN6CC=C)[C@H]2O8)CC[C@@]3(O)[C@H]1C5 [Naloxonazine dihydrochloride]	0.9893 ± 0.008	1.03 ± 0.02	1 ± 0.01	1.03 ± 0.064	0.9877 ± 0.0015	1.01 ± 0.01
CC[C@H]1CN2CCc3cc(OC)c(OC)cc3[C@@H]2C[C@@H]1C[C@H]1NCCc2cc(OC)c(OC)cc21 [Emetine dihydrochloride hydrate]	0.0625 ± 0.016	0.0175 ± 0.00036	0.342 ± 0.016	0.165 ± 0.0093	0.0125 ± 0.001	0.0108 ± 0.0029
CCCN(CCC)[C@@H]1CCc2c(F)ccc(O)c2C1 [R(+)-UH-301 hydrochloride]	1.013 ± 0.0058	1.017 ± 0.0058	1.03 ± 0.021	1.017 ± 0.0058	1.02	1.017 ± 0.0058
OC[C@H]1O[C@@H](n2cnc3cc(Cl)c(Cl)cc32)[C@H](O)[C@@H]1O [5,6-Dichlorobenzimidazole riboside]	1.007 ± 0.0058	0.998 ± 0.013	1.007 ± 0.0058	1.03 ± 0.01	0.988 ± 0.008	0.991 ± 0.0053
NC1CCc2cc(O)c(O)cc2C1 (centres undefined) [6,7-ADTN hydrobromide]	1.001 ± 0.009	1.01 ± 0.011	0.992 ± 0.022	1.002 ± 0.0068	0.98433 ± 0.00058	0.9887 ± 0.0059
O=C[C@H](Cl)[C@@H](O)[C@H](O)[C@H](O)CO [2-Chloro-2-deoxy-D-glucose]	1 ± 0.013	0.9953 ± 0.0015	1.01 ± 0.012	0.994 ± 0.01	0.9807 ± 0.0011	0.9817 ± 0.0067
